Experiment [1] relates to Sporothrix brasiliensis CBS 133006. The experiment in a line: growth inhibition relative to untreated control; higher = more growth inhibition (more antifungal activity), active = 80 or more; extreme values may be limits of the assay. The note with it: 1 µM; 48 h. The essentials: (§1)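 The reported figure is percent growth inhibition relative to untreated cells, from quadruplicate runs. Yeast-form cells of the reference isolates at 1 x 10^5 CFU/ml were exposed to library compounds at a final 1 μM for 48 h at 35°C in 5% CO2, and growth was assessed by microscopy and spectrophotometric readings.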

Experiment [2] deals with Sporothrix schenckii ATCC 32286. The experiment is described as above. Particulars: 1 µM; 48 h. A digest of the protocol:
as §1

The structures appear in SMILES notation. Values without a mark were called inactive.

For the compound `CCN(CC)S(=O)(=O)c1ccc(C(=O)Nc2cc(C)nn2-c2nc(C)c(C)c(=O)[nH]2)cc1`, the growth inhibition in experiment [1] was 1.25%; in experiment [2], 0%.
With `O=C(c1cc2ccccc2o1)N1CCN(Cc2ccc3c(c2)OCO3)CC1`, the growth inhibition in experiment [1] was 12.8%; in experiment [2], 7.25%.
The like results for `CC(=O)NC[C@H]1CN(c2ccc(N3CCSCC3)c(F)c2)C(=O)O1` were, in that order, 5.5% and 0%.
The like results for `COc1ccccc1CNC(=O)c1cc(C2CC2)nc2c1cnn2C(C)C` were, in that order, 27.8% and 0%.
The like results for `N=C(N)Nc1ccc(-c2ccc(-c3ccc(NC(=N)N)cc3Cl)o2)c(Cl)c1` were, in that order, 19.8% and 0%.
As to `CCCn1c(NC(=O)c2ccc3ccccc3n2)nc2ccccc21`, the growth inhibition in experiment [1] was 3.5%; in experiment [2], 0%.
The like results for `Nc1ncc(-c2ccc(C(F)(F)F)nc2)cc1-c1ccc(C(F)(F)F)nc1` were, in that order, 18.2% and 11%.
The like results for `CS(=O)(=O)N1CCC(Cn2nc(Cc3cccc4ccccc34)c3c(N)ncnc32)CC1` were, in that order, 11.2% and 22%.
The like results for `COc1cccn2c(C(=O)N3CCCCC3)c(C(F)(F)F)nc12` were, in that order, 8.75% and 5%.
As to `C[C@H]1COc2c(N3CCN(C)CC3)c(F)cc3c(=O)c(C(=O)O)cn1c23`, the growth inhibition in experiment [1] and in experiment [2] was 0% in each case.
In the case of `Cc1cc(C)n2nc(C(=O)Nc3cc(C(F)(F)F)ccc3N3CCOCC3)nc2n1`, the growth inhibition in experiment [1] was 0.25%; in experiment [2] it was 12.5%.
Consider `O=C(CN1CCOCC1)Nc1ccc2ncnc(Nc3ccc(OCc4cccc(F)c4)c(Cl)c3)c2c1`, for which the growth inhibition in experiment [1] was 8.25%; in experiment [2] it was 15.8%.
As for `CC(=O)NCC1CN(c2ccc(-c3ccc(CNCc4cn[nH]n4)cc3)c(F)c2)C(=O)O1` (stereo unspecified), the growth inhibition was 15.5% in experiment [1] and 0% in experiment [2].

The record behind these values is the supplement of paper PMC7556523.
